Results filed as inconclusive are left out. Active and inactive are the calls of the source. Rule for the calls, unless noted: active = hit-call score of the fitted dose curve at least 0.9, where 1 is the maximum; inactive = score below 0.9.
Legend:
[1] = ATG_TAL_CIS: Attagene CIS-FACTORIAL HepG2 Assay for human TAL Basal Promoter (AID 2282966); settings: HepG2 Attagene cis-factorial TAL promoter reporter; actives raise or lower the signal;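 note: background control endpoint measuring basal TAL promoter reporter mRNA not a specific factor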
Method in brief: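 Endogenous transcription-factor activity is sensed in HepG2 cells through transfected cis-promoter reporter constructs. After 24 h dosing, reporter transcripts are quantified by RT-PCR and capillary electrophoresis. Gain or loss of signal is fitted relative to DMSO.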

[2] = ATG_TGFb_CIS: Attagene CIS-FACTORIAL HepG2 Assay for human Transforming Growth Factor (TGF) (AID 2282967); settings: HepG2 Attagene CIS TGFb reporter, mRNA transcription; actives raise or lower the signal
Method in brief: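 Transient MRTU transfection of HepG2 (FuGene 6). Dose 24 h. TriZol RNA, oligo(dT) RT, PCR, 6-FAM primer extension, HpaI cut, CE. Bidirectional fit, DMSO = baseline.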

[3] = ATG_VDRE_CIS: Attagene CIS-FACTORIAL HepG2 Assay for human Vitamin D Receptor Element (VDRE) (AID 2282968); settings: HepG2 VDRE cis-reporter transcription, actives raise or lower the signal
Method in brief: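 Compounds were applied for 24 h to HepG2 cells transfected with promoter-regulated reporter units. Total RNA was reverse-transcribed, and reporter amplicons were fluorescently labelled and sized by capillary electrophoresis.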

[4] = target: Nuclear receptor subfamily 1 group I member 3 (Homo sapiens) (UniProt Q14994); experiment: ATG_CAR_TRANS: Attagene TRANS-FACTORIAL HepG2 Assay for human Constitutive Androstane Receptor (CAR) (AID 2282969; active = hit-call score of the fitted dose curve at least 0.9, where 1 is the maximum;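 note: activators raise reporter mRNA above DMSO so AC50 marks induction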); settings: HepG2 Attagene TRANS-FACTORIAL CAR reporter
Nuclear receptor subfamily 1 group I member 3 (Homo sapiens), sequence (Q14994 whole entry, looked up, the tested form may be a part): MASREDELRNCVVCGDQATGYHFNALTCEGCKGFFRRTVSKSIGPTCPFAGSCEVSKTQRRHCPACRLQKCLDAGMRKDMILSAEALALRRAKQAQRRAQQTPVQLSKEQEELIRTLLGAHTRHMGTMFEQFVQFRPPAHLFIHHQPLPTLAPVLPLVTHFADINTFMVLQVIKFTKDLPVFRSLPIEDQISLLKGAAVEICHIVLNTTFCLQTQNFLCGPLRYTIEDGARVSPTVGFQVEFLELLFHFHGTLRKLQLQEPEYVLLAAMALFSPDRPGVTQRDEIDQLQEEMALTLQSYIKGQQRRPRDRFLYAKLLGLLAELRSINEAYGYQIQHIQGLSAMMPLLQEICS
Method in brief: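 Transiently transfected HepG2, multiplex TRANS reporters (CAR-Gal4 chimera driving GAL4-UAS reporter). 24 h dosing. Readout: reporter transcript by RT-PCR + capillary electrophoresis, fluorescence intensity; positive direction vs DMSO.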

[5] = target: Estrogen receptor (Homo sapiens) (UniProt P03372); experiment: ATG_ERa_TRANS: Attagene TRANS-FACTORIAL HepG2 Assay for human Estrogen Receptor alpha (ERa) (AID 2282970; active = hit-call score of the fitted dose curve at least 0.9, where 1 is the maximum); settings: HepG2 Attagene TRANS ERa GAL4 reporter, mRNA
Estrogen receptor (Homo sapiens), sequence (P03372 whole entry, looked up, the tested form may be a part): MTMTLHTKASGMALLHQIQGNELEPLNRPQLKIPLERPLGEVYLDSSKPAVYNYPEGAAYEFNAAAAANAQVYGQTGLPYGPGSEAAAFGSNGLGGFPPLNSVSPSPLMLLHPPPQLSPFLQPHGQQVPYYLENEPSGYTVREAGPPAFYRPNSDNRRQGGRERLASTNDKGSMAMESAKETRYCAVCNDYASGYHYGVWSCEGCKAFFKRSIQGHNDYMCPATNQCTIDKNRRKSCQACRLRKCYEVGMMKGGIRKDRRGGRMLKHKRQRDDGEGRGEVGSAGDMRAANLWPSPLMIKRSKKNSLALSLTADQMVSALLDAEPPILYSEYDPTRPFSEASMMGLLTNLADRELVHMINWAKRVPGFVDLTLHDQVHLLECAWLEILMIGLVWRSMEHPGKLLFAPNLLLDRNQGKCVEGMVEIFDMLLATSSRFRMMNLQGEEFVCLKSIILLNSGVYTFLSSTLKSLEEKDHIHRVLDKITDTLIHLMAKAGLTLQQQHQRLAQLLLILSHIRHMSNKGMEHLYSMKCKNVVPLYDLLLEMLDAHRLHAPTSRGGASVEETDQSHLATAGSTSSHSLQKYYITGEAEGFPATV
Method in brief: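 Transfected HepG2 cells carrying GAL4-UAS-driven reporter units were dosed for 24 hours. Total RNA was reverse-transcribed, reporter sequences PCR-amplified, FAM-labelled, HpaI-digested and resolved by capillary electrophoresis. Increases over DMSO control defined activity.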

[6] = target: X-box-binding protein 1 (Homo sapiens) (UniProt P17861); experiment: ATG_Xbp1_CIS: Attagene CIS-FACTORIAL HepG2 Assay for human X-box Binding Protein 1 (XBP1) (AID 2282972); settings: HepG2 XBP1 cis-element reporter, Attagene multiplex; actives raise or lower the signal
X-box-binding protein 1 (Homo sapiens), sequence (P17861 whole entry, looked up): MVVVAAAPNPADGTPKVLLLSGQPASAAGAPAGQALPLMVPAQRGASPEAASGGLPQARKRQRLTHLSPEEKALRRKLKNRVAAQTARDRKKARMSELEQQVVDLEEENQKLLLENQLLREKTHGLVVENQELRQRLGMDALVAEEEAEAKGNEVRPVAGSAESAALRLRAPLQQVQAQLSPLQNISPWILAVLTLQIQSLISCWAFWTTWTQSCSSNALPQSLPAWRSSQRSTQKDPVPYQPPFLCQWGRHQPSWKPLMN
Method in brief: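 Multiplexed cis-reporter readout in transfected HepG2 liver cells. Exposure lasted 24 hours. Activity in either direction was fitted against DMSO as negative control and baseline.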

[7] = ATG_M_19_TRANS: Attagene TRANS-FACTORIAL HepG2 Assay for M19 Transcription Factor (Internal Marker) (AID 2282974; active = hit-call score of the fitted dose curve at least 0.9, where 1 is the maximum); settings: HepG2 Attagene TRANS-FACTORIAL M19 internal marker reporter
Method in brief: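 Background-control readout: after 24 h chemical exposure of transfected HepG2 carrying GAL4-driven reporter units, RNA was reverse-transcribed, amplified, fluorescently labeled and sized by capillary electrophoresis; gain-of-signal fit against DMSO.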

[8] = ATG_GAL4_TRANS: Attagene TRANS-FACTORIAL HepG2 Assay for GAL4 (Internal Marker) (AID 2282976; active = hit-call score of the fitted dose curve at least 0.9, where 1 is the maximum); settings: HepG2 Attagene TRANS GAL4 internal marker reporter
Method in brief: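 Fluorescence from capillary electrophoresis of labelled RT-PCR products quantifies reporter mRNA induction after 24 h dosing of HepG2 cells carrying transfected GAL4-UAS reporter transcription units. Vehicle DMSO serves as baseline.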

[9] = target: Steroid hormone receptor ERR1 (Homo sapiens) (UniProt P11474); experiment: ATG_ERRa_TRANS: Attagene TRANS-FACTORIAL HepG2 Assay for human Estrogen-Related Receptor alpha (ERRa) (AID 2282971; active = hit-call score of the fitted dose curve at least 0.9, where 1 is the maximum); settings: HepG2 Attagene TRANS reporter, ERRa transactivation
Steroid hormone receptor ERR1 (Homo sapiens), sequence (P11474 whole entry, looked up, the tested form may be a part): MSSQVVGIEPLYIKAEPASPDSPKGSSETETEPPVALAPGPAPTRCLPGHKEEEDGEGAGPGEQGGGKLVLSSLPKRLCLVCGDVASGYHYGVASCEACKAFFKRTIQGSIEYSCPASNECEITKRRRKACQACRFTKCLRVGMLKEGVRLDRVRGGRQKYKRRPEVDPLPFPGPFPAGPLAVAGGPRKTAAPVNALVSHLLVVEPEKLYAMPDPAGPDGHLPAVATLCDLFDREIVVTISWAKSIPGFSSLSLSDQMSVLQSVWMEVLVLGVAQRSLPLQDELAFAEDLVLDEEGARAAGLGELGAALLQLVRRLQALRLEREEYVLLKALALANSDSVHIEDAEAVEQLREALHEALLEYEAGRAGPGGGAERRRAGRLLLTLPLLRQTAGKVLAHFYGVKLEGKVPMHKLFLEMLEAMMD
Method in brief: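 HepG2 cells were transiently transfected with multiple GAL4-UAS reporter units, then dosed with compound for 24 h. Total RNA was reverse-transcribed, reporter cDNA PCR-amplified and fluorescently labelled, and fragments resolved by capillary electrophoresis; induction was compared with DMSO.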

[10] = target: Estrogen-related receptor gamma (Homo sapiens) (UniProt P62508); experiment: ATG_ERRg_TRANS: Attagene TRANS-FACTORIAL HepG2 Assay for human Estrogen-Related Receptor gamma (ERRg) (AID 2282977; active = hit-call score of the fitted dose curve at least 0.9, where 1 is the maximum;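 note: hits increase reporter signal over DMSO so potencies reflect activators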); settings: HepG2 Attagene TRANS reporter, ERRg transactivation
Estrogen-related receptor gamma (Homo sapiens), sequence (P62508 whole entry, looked up, the tested form may be a part): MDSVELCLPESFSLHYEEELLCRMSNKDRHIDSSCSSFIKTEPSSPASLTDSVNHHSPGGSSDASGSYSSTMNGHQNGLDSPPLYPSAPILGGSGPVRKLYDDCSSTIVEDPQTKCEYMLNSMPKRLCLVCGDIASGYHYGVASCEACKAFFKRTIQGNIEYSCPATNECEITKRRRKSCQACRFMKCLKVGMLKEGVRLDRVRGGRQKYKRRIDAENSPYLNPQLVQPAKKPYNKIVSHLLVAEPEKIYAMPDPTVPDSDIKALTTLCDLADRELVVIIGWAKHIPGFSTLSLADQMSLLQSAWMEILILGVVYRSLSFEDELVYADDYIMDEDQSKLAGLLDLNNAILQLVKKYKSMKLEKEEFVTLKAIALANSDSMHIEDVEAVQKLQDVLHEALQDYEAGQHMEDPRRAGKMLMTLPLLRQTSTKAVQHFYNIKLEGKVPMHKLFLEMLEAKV
Method in brief: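 Induction of reporter transcripts through a chimeric NR-Gal4 protein is quantified in transfected human HepG2 liver cells after 24 h chemical exposure, using RT-PCR with capillary electrophoresis detection and DMSO as baseline.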

Measured: AC50

CC(C)c1ccc(C(C)C)cc1
active: [2] 171 µM
not listed: [8] | [9] | [10]
inactive: all other assays above

Cc1ccc(Nc2ccc(O)c3c2C(=O)c2ccccc2C3=O)cc1
not listed: [8] | [9] | [10]
inactive: all other assays above

CN(C)CCCN
inactive: [1] | [2] | [3] | [4] | [5] | [6]

CCCCCCCCCOC(C)=O
not listed: [9] | [10]
inactive: all other assays above

CCC(O)CO (stereo not given)
not listed: [9] | [10]
inactive: all other assays above

NCCNCCN
not listed: [5] | [10]
inactive: all other assays above

CCCCc1ccc(N)cc1
active: [5] 12.8 µM
inactive: [1] | [2] | [3] | [4] | [6]

Cc1ncc([N+](=O)[O-])n1C
not listed: [9]
inactive: all other assays above

CC1=CCC(O)(C(C)C)CC1 (stereo not given)
not listed: [9] | [10]
inactive: all other assays above

Cc1ccc2sc3cccc(C)c3c2c1
inactive: [1] | [2] | [3] | [4] | [5] | [6]

O=C(O)c1cccc(C(F)(F)F)c1
not listed: [7] | [9]
inactive: all other assays above

COc1ccc(OC)c(OC)c1
not listed: [7] | [9] | [10]
inactive: all other assays above

CC(=O)OCCOC(C)=O
not listed: [5] | [9] | [10]
inactive: all other assays above

CC(C)(COC(=O)c1ccccc1)COC(=O)c1ccccc1
inactive: [1] | [4] | [6]
active: [2] 100 µM | [3] 45.8 µM

CC(=O)c1c(C)cc(C(C)(C)C)cc1C
inactive: [1] | [2] | [3] | [4] | [6]

COCCOCCOCCOCCOCCO
not listed: [5] | [8]
inactive: all other assays above

Fc1c(F)c(F)c(Br)c(F)c1F
inactive: [1] | [2] | [3] | [4] | [6] | [7]

Cc1ccc(C=O)s1
not listed: [5]
inactive: all other assays above

CCCCCCCCCCC(CO)CCCCCCCC (stereo not given)
inactive: [1] | [2] | [3] | [4] | [6] | [7]

O=C1CCCCCCCCCCOCCCCO1
inactive: [1] | [2] | [3] | [4] | [6] | [7]

CCCCCCCCCCCCN(CCCCCCCCCCCC)CCCCCCCCCCCC
inactive: [1] | [2] | [3] | [4] | [6] | [7]

C[Si](O[Si](C)(C)C)O[Si](C)(C)C
inactive: [1] | [2] | [3] | [4] | [6] | [7]

O=S(=O)(O)c1cccc2c(S(=O)(=O)O)cccc12
not listed: [5] | [9] | [10]
inactive: all other assays above

CC(C)=CCC[C@](C)(O)[C@@H]1CC=C(C)CC1
inactive: [1] | [2] | [3] | [4] | [6] | [7]

CCCCOCCOCCSC#N
not listed: [5] | [9] | [10]
inactive: all other assays above

Cc1ccc(O)c(C(C)(C)C)c1
inactive: [2] | [4] | [7]
active: [1] 181 µM | [3] 100 µM | [6] 142 µM

CC(C)CCCCCCCOC(=O)c1ccc(C(=O)OCCCCCCCC(C)C)c(C(=O)OCCCCCCCC(C)C)c1
inactive: [1] | [2] | [3] | [4] | [6] | [7]

COc1ccc(NC(=O)CC(C)=O)cc1
not listed: [5] | [9] | [10]
inactive: all other assays above

CCC(=O)OCCC(C)CCC=C(C)C (stereo not given)
not listed: [5] | [9] | [10]
inactive: all other assays above

CN(C)c1ccc(O)c2c1C[C@H]1C[C@H]3[C@H](N(C)C)C(=O)C(C(N)=O)=C(O)[C@@]3(O)C(=O)C1=C2O
not listed: [5] | [9] | [10]
inactive: all other assays above
